The test system of assay [1] is TRPC4 beta (transient receptor potential cation channel C4), mouse. Nature of the assay: activators of mouse TRPC4 channel, confirmation, cell-based, Fluo4 calcium, HEK293 TRPC4beta/mu-opioid, duplicates, 10 µM (AID 2426;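 active means fluorescence ratio normalized to control raised more than 50% in primary screen plus both repeat runs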;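 on activation: percent rise of integrated ratio over buffer wells lacking compound which define 0%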). To be noted: Fluo4 calcium fluorescence, at 10 µM; hits give high values.
The subject of assay [2] is transient receptor potential cation channel C4 beta (TRPC4), mouse. The assay is described as follows: activators of mouse TRPC4 channel, confirmation, cell-based, second round, Fluo4, HEK293 TRPC4beta/mu-opioid, 1 µM (AID 2461;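 active means primary screen active and over 50% activation in each of two duplicate runs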;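 on activation: 0% = wells without test compound as baseline of integrated fluorescence ratio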). To be noted: Fluo4 calcium fluorescence, at 1 µM; hits give high values.
The test system of assay [3] is TRPC4 (transient receptor potential cation channel C4 beta), mouse. Nature of the assay: positive allosteric modulators of mouse TRPC4, confirmation, cell-based, second round, Fluo-4, HEK293 TRPC4beta/mu-opioid, 1 µM (AID 2554;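 active means primary screen hit whose fluorescence ratio, in both repeats, exceeds the weak agonist control mean by 3 SD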). To be noted: DAMGO EC20, Fluo-4 calcium flux, at 1 µM; hits give high values. For orientation: Calcium flux is commonly read through the fluorescence of an indicator in the cells.

The test system of assay [4] is TRPC4 beta (transient receptor potential cation channel C4), mouse. The assay is described as follows: positive allosteric modulators of mouse TRPC4, confirmation, cell-based, Fluo-4, HEK293 TRPC4beta/mu-opioid (AID 2555;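 active means primary screen hit whose calcium fluorescence ratio, in both repeats, exceeds the weak agonist control mean by 3 SD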). To be noted: DAMGO EC20, Fluo-4 calcium flux, at 10 µM; hits give high values.
In assay [5] the target is Short transient receptor potential channel 4 (Mus musculus) (UniProt Q9QUQ5). Nature of the assay: inhibitors of mouse TRPC4 channel, confirmation, cell-based, Fluo4, HEK293 TRPC4beta/mu-opioid (AID 2636;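 active means calcium signal cut by more than 3 SD below the full-agonist control yet still positive, in both repeats and the earlier primary screen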). To be noted: DAMGO, Fluo4 calcium flux, at 10 µM; hits give high values.
Sequence of Short transient receptor potential channel 4 (Mus musculus) (Q9QUQ5 whole entry, looked up): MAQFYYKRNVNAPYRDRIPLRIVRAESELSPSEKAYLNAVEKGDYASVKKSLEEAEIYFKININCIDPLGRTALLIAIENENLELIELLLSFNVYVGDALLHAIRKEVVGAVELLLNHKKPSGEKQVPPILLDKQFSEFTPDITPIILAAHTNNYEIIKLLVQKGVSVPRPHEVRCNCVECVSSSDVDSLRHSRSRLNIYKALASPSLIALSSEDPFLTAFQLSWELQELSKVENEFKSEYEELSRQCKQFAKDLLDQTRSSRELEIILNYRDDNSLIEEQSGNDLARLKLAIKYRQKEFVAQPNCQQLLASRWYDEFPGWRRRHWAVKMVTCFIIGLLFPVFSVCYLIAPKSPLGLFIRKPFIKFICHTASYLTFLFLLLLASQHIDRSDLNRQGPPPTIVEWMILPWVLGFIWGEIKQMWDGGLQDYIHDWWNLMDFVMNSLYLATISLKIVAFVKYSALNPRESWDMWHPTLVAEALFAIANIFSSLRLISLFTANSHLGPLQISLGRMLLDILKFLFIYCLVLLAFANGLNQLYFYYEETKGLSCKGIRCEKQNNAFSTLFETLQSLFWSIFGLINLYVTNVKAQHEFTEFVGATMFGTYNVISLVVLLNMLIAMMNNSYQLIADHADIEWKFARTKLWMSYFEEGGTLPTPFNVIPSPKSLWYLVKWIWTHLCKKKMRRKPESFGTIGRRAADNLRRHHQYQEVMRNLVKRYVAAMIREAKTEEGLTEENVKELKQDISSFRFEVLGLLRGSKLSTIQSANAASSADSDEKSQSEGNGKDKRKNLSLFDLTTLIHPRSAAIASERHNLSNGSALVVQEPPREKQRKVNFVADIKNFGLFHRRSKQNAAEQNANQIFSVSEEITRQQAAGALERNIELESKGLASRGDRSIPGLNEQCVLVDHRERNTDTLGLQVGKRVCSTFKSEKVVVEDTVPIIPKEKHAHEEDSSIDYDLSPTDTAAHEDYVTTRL
The target is the same in assay [6]. The assay is described as follows: inhibitors of mouse TRPC4 channel, confirmation, cell-based, second round, Fluo4, HEK293 TRPC4beta/mu-opioid, 1 µM (AID 2637;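 active means calcium signal ratio cut to more than 3 SD under the fully stimulated control mean yet still positive, in both repeats and the primary screen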). To be noted: Fluo4 calcium flux, DAMGO, at 1 µM; hits give high values.
Assay [7] shares this target. The assay is described as follows: TRPC4 positive allosteric modulators, dose response, cell-based, HEK293 TRPC4/mu-opioid, Fluo-4 calcium, EC20 DAMGO (AID 434941;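 active means earlier screen potentiator hit that boosts the TRPC4 ion channel at some dose, with a dose response; inactive means no potentiation, no dose response, or not a prior hit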;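 further: calcium entry triggered by an EC20 dose of DAMGO at the co-expressed mu-opioid receptor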).
Assay [8] has the same target. The assay is described as follows: mouse TRPC4 channel inhibitors, dose response, cell-based, HEK293 TRPC4/mu-opioid, Fluo-4 calcium (AID 434942;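 active means primary screen inhibitor hit that blocks the TRPC4 channel at some tested dose, yielding a dose curve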).
Assay [9] addresses Short transient receptor potential channel 6 (Mus musculus) (UniProt Q61143). Nature of the assay: inhibition of mouse TRPC6 channel, confirmation, selectivity assay for TRPC4 inhibitor project, cell-based, HEK293, membrane potential dye, duplicate (AID 434948;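 active means active in primary screen and both duplicates, each dropping signal beyond three positive-control SD with fluorescence still positive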). To be noted: HEK293 TRPC6, membrane potential dye fluorescence, at 10 µM, stimulated with maximal-effect acetylcholine; hits give high values.

Assay [10] has the same target. Nature of the assay: activation of mouse TRPC6 channel, confirmation, selectivity assay for TRPC4 activator project, cell-based, HEK293, membrane potential dye, duplicate (AID 434950;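 active means membrane potential signal rise above negative control mean plus 3 SD in both duplicates, also active in the earlier TRPC4 screen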;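 on activation: 0% = buffer only wells and 100% = acetylcholine maximal-effect wells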). To be noted: HEK293 TRPC6, membrane potential fluorescence, at 10 µM; hits give high values.
The target is the same in assay [11]. Nature of the assay: TRPC6 potentiation by TRPC4 potentiator hits, confirmation, selectivity assay for TRPC4 potentiator project, HEK293 cells, membrane potential dye, duplicate (AID 434952;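 active means compound raising the membrane signal above positive-control mean plus 3 SD in both repeats, and a primary screen hit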). To be noted: HEK293 TRPC6, membrane potential dye fluorescence, at 10 µM, maximal acetylcholine added after compound; hits give high values.
The target in assay [12] is Short transient receptor potential channel 4 (Mus musculus) (UniProt Q9QUQ5). Nature of the assay: calcium flux activators in TRPC4/5HT1a cells, counter-screen for TRPC4 activator project, cell-based, second counter screen, HEK293 TRPC4/5HT1a, Fluo-4 (AID 434977;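 active means calcium signal rise above buffer-control mean plus 5 SD in both duplicates, and also a hit in the primary screen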;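 on activation: plate controls were assay buffer for no effect and maximal serotonin response for full effect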). To be noted: Fluo-4 calcium flux, at 10 µM; hits give high values.
Assay [13] can be described thus: calcium flux inhibitors in TRPC4/5HT1a cells, confirmation, counter-screen for TRPC4 inhibitor project, cell-based, second counter screen, HEK293 TRPC4/5HT1a, Fluo-4 (AID 434978;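 active means primary screen active whose calcium signal fell more than 3 SD beyond the full-serotonin control mean in both duplicate plates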;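 further: serotonin given first at submaximal then at maximal dose after compound preincubation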). To be noted: Fluo-4 calcium flux, at 10 µM, serotonin added to trigger calcium flux; hits give high values.
Assay [14] relates to TRPC4 (mouse), co-expressed with 5HT1a in HEK293. Nature of the assay: calcium flux potentiators in TRPC4/5HT1a cells, confirmation, counter-screen for TRPC4 potentiator project, cell-based, second counter screen, HEK293 TRPC4/5HT1a, Fluo-4 (AID 434979;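 active means signal rise over 3 SD above mean of control wells given weak agonist, in both repeats and first screen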). To be noted: Fluo-4 calcium flux, at 10 µM, serotonin added at its EC20 dose; hits give high values.
Assay [15] is described as follows: calcium flux activation in mu-opioid HEK293 cells, confirmation, counter-screen for TRPC4 activator project, cell-based, HEK293 mu-opioid receptor line (AID 449723).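 Further: counter screen cells carry the mu-opioid receptor alone and lack TRPC4.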 To be noted: Fluo-4 calcium fluorescence, at 10 µM; hits give high values.
A short description of assay [16]: calcium flux enhancement in mu-opioid HEK293 cells, confirmation, counter-screen for TRPC4 allosteric potentiator project, cell-based, HEK293 mu-opioid receptor line (AID 449724;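 active means calcium signal rise more than 3 SD above the low-dose agonist control mean, in both duplicate plates and the primary screen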;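 further: HEK293 cells carrying mu-opioid receptor only with no TRPC4 channel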). To be noted: Fluo-4 calcium flux, at 10 µM, compound added before EC20 DAMGO stimulus; hits give high values.

15 compounds from PubChem BioAssay can be followed below.

For part of these data: Results with a measured potency or affinity are listed apart. The source made the active and inactive calls.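 How the source made its calls, unless noted: active means hit in primary screen, with calcium signal over 5 SD above buffer well mean in both duplicates; inactive means the rest.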

Sequence of Short transient receptor potential channel 6 (Mus musculus) (Q61143 whole entry, looked up): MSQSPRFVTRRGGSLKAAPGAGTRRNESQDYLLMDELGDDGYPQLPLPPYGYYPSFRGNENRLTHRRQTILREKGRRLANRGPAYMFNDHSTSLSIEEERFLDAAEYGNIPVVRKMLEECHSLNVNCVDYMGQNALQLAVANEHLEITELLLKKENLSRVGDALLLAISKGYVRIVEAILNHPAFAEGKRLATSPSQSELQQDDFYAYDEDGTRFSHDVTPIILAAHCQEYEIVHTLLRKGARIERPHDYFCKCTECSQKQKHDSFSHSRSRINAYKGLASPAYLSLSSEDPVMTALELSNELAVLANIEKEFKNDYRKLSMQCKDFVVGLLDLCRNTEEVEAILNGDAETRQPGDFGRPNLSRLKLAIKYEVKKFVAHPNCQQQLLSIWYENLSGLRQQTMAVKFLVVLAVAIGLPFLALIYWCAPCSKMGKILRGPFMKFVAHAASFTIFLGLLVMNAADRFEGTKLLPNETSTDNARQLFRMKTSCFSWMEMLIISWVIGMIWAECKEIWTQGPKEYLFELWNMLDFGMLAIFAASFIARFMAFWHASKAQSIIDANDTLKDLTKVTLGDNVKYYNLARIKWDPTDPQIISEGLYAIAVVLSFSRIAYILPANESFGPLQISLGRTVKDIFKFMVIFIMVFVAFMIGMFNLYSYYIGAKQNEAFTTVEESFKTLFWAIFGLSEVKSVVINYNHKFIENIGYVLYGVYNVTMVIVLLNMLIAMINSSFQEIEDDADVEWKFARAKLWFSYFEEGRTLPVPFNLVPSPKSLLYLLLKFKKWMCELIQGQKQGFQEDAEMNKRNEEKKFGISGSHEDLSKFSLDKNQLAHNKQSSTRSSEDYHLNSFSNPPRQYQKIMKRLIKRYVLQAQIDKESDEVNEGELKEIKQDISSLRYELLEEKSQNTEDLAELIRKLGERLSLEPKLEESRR

As to `Cc1ccc(NC(=O)CCN2CCC(Cc3ccccc3)CC2)cc1`, the outcome in assay [1], in assay [2], in [3], in [4], in assay [5] and in assay [6] was inactive. The result in assay [7], in assay [8], in assay [9], in assay [10], in [11] and in assay [13] was inactive. In addition, the result in assay [14], in [15] and in assay [16] was inactive. In addition, in assay [12], the activation is 15.7% (active).
Consider `COc1ccc(CNCc2cn(-c3cccc(F)c3)nc2-c2ccc(C)o2)cc1`, for which the activation in assay [1] is 156% (active); in assay [15], 12.4% (active). Further, the outcome in [2], in assay [3], in assay [4], in [5], in assay [6] and in assay [7] was inactive. The result in assay [8], in assay [9], in assay [10], in [11], in [12] and in [13] was inactive. Moreover, the outcome in assay [14] and in [16] was inactive.
`COC(=O)c1ccc(C(=S)NCC2(N(C)C)CCCCC2)cc1`: the activation in assay [1] was 181% (active); in assay [10], 41% (active); in [12], 22.2% (active); in assay [15], 14.7% (active). Besides, the outcome in assay [2], in [3], in [4], in assay [5], in assay [6] and in [7] was inactive. Also, the result in assay [8], in assay [9], in [11], in assay [13], in assay [14] and in [16] was inactive.
For `CCCCN1/C(=C/c2ccc3ccccc3[n+]2CC)Sc2ccccc21`, the activation in [1] is 412% (active); in assay [12], 154% (active); in assay [15] it was 271% (active). Moreover, the result in [2], in assay [3], in assay [4], in [5], in assay [6] and in assay [7] was inactive. The result in assay [8], in assay [9], in assay [10], in assay [11], in [13] and in [14] was inactive. In addition, in [16], the outcome was inactive.
With `Cc1ccc(Cn2c(SCCN3CCCCC3)nc3c2c(=O)n(C)c(=O)n3C)cc1`, the activation is 114% (active) in assay [1] and 8.42% (active) in assay [12]. Moreover, the outcome in assay [2], in assay [5], in assay [6], in assay [7], in assay [8] and in assay [9] was inactive. The call in assay [10], in assay [11], in assay [13], in assay [15] and in assay [16] was inactive. Besides, the potentiation is 8% (active) in assay [3], 13% (active) in assay [4] and 81% (active) in [14].
`COc1cccc(C(=O)OC2CCCN(C)C2)c1` (stereo not given): the activation in assay [1] was 135% (active); in assay [2] it was 85% (active); in assay [10], 43% (active); in assay [12] it was 48.9% (active). In addition, the outcome in [3], in [4], in [5], in assay [6], in assay [7] and in [8] was inactive. The compound was called inactive in [9], in assay [11], in assay [13], in [14], in assay [15] and in [16].
As for `CCCCN(CC)CCNC(=O)c1cc2c(-c3ccc(Cl)cc3)nn(C)c2s1`, the outcome in assay [1], in [2], in assay [3], in assay [4], in [5] and in [6] was inactive. In addition, the outcome in assay [7], in assay [8], in assay [9], in assay [10], in assay [11] and in assay [13] was inactive. Also, the result in assay [14], in [15] and in assay [16] was inactive. Further, the activation in assay [12] was 20.5% (active).
On to `CCOC(=O)C1(CC2CC2)CCN(Cc2cnc(-c3ccccc3C)nc2)CC1`, for which the outcome in assay [1], in [2], in [3], in assay [4], in assay [5] and in [6] was inactive. The outcome in [7], in assay [8], in assay [9], in [11], in assay [12] and in [13] was inactive. The result in assay [14], in assay [15] and in assay [16] was inactive. In assay [10], the activation is 59.5% (active).
With `Cc1oc(-c2ccccc2Cl)nc1CS(=O)CC(=O)NCCCN1CC(C)CC(C)C1` (stereo not given), the activation was 78% (active) in [1], 58% (active) in assay [2], 31% (active) in [10] and 20.1% (active) in [12]. Further, the outcome in [3], in assay [4], in [5], in assay [6], in assay [7] and in assay [8] was inactive. Besides, the compound was classed as inactive in assay [9], in assay [11], in assay [13], in [14], in assay [15] and in assay [16].
Regarding `COc1ccc(CCN(C)C(=O)C2CCCN(C3CCN(Cc4ccccc4)CC3)C2)cc1OC` (stereo not given), the activation was 143% (active) in [1], 64% (active) in [2], 50% (active) in [10] and 28.9% (active) in assay [12]. The result in assay [3], in assay [4], in [5], in assay [6], in assay [7] and in [8] was inactive. In addition, the compound was called inactive in assay [9], in assay [11], in assay [13], in [14], in [15] and in assay [16].
`Cc1onc(-c2ccccc2)c1C(=O)NNC(=S)NC(=O)c1ccc2c(c1)OCO2`: the activation in assay [1] is 55% (active); in assay [12] it was 56.5% (active). Also, the outcome in [2], in assay [3], in assay [4], in assay [5], in assay [6] and in assay [7] was inactive. The result in assay [8], in assay [9], in assay [10], in [11], in assay [13] and in assay [14] was inactive. The outcome in assay [15] and in assay [16] was inactive.
For the compound `Cc1ccc(NC(=S)NC2CC3CCC(C2)N3Cc2ccco2)c(C)c1` (stereo not given), the activation was 116% (active) in assay [1] and 25.9% (active) in [12]. For the same compound, the outcome in assay [2], in assay [3], in assay [4], in assay [5], in [6] and in assay [7] was inactive. Moreover, the result in assay [8], in assay [9], in assay [10], in assay [11], in assay [13] and in assay [14] was inactive. The result in assay [15] and in assay [16] was inactive.
For `Cc1ccc(NC(=O)NCC(c2ccccc2)N(C)C)cc1` (stereo not given), the activation in assay [1] was 107% (active); in assay [2] it was 136% (active); in [10] it was 38.5% (active). Further, the result in assay [3], in assay [4], in [5], in [6], in assay [7] and in assay [8] was inactive. Moreover, the compound was classed as inactive in assay [9], in [11], in assay [12], in [13], in assay [14] and in [15]. The result in [16] was inactive.
On to `CCC(=O)NC(C)C(c1cccs1)N1CCN(c2ccccc2)CC1` (stereo not given), for which the result in assay [1], in assay [2], in assay [3], in assay [4], in assay [5] and in assay [6] was inactive. The outcome in assay [7], in [8], in [9], in assay [11], in assay [12] and in assay [13] was inactive. The outcome in [14], in [15] and in assay [16] was inactive. In addition, in assay [10], the activation is 29% (active).
Regarding `Cc1cccc(OCCC(=O)NCC(c2ccccc2)N(C)C)c1` (stereo not given), the result in [1], in assay [2], in [3], in assay [4], in [5] and in assay [6] was inactive. Further, the outcome in assay [7], in [8], in assay [9], in assay [11], in assay [12] and in assay [13] was inactive. Moreover, the outcome in assay [14], in assay [15] and in [16] was inactive. Further, in assay [10], the activation is 52% (active).
